This passage reports inhibition results from PubChem BioAssay.

A number with no mark means an inactive call. Activity calls are given as the source filed them. Unless noted, no stated cut-off is given here; in the data, active means inhibition above about 44%; inactive means the rest.

Chain of Steroidogenic factor 1 (Homo sapiens) (Q13285 whole entry, looked up): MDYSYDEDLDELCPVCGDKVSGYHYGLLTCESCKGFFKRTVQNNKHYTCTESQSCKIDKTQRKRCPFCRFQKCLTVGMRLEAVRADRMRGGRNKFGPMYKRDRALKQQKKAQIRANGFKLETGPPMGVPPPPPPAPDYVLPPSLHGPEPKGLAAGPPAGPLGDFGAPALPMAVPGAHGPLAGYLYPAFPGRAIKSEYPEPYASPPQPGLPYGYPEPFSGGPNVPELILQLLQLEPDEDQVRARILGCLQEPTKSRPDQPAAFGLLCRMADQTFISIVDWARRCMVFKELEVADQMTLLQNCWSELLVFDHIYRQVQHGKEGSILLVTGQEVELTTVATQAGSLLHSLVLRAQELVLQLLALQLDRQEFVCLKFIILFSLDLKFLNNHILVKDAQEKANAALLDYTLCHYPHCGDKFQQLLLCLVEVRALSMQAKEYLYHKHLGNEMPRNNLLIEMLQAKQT

One assay concerns the target Steroidogenic factor 1 (Homo sapiens) (UniProt Q13285). As to the kind of experiment: inverse agonism at SF1 nuclear receptor – cell-based, luminescence, high throughput, counter-screen for LRH-1 inverse agonist project (AID 651614).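 Further: cells cotransfected with StAR promoter reporter and SF1 expression vector; 0% = vehicle on cells with receptor and 100% = vehicle on cells lacking receptor.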 The conditions noted are these: cell-based SF1 luciferase reporter, at 3.6 µM, hits give high values. (In general: The purpose of a counterscreen is to sort out artefacts and off-target activity.)
Regarding `CN(C)CCN1C(=O)c2cccc3cc([N+](=O)[O-])cc(c23)C1=O`, the inhibition was 84.4% (active).
Still for that read-out and setting: for `CC(C)C(=O)NC(c1ccc(Cl)cc1Cl)c1ccc2cccnc2c1O` (stereo not given) the value was 41.4%.
The same measure, in the same setting: for `Brc1ccc2c(c1)-c1ccccc1C1=NCCN12` the value was 75.8% (active).
For `Cc1cc(C)c(CN2CCN(C(=O)Cn3cnc4c(NCc5ccccc5)ncnc43)CC2)c(C)c1`, the inhibition is 57.5% (active).
In the case of `Cc1ccc2occ(/C=N/NC(=O)c3ccccc3O)c(=O)c2c1`, the inhibition was 2%.
In the case of `CCN(CC)C1=CC(=[N+]2CCCC2)CC(C)(C)C1`, the inhibition was 57.5% (active).
On the same count and under the same terms, with `Cc1ccc(S(=O)(=O)/N=C(\CCl)N2CCOCC2)cc1` the figure was 52.1% (active).
Same read-out and setting: for `Cc1cc2[nH]c3c(c[n+](C)c4ccccc34)c2cc1C` the value was 66.4% (active); for `Cc1ccc(Oc2ccc(OCC(=O)Nc3ccncc3)cc2)cc1`, 70.5% (active).
Still for that read-out and setting: with `CCN(CC)CCn1nc2c3c(cccc3c1=O)-c1ccccc1-2` the figure was 80.1% (active).
Turning to `Clc1ccc(-c2nnc(CSc3nnc(-c4cccs4)n3Cc3ccccc3)o2)cc1`, the inhibition is 48.9% (active).
Regarding `O=C(NCc1ccccc1)c1cccc(NC(=O)c2ccccc2)c1`, the inhibition is 59.2% (active).
In the case of `Cc1sc2ncnc(NCC3COc4ccccc4O3)c2c1C` (stereo not given), the inhibition is 46.1% (active).
With `Cc1ccc(/C=C2/CNC/C(=C/c3ccc(C)cc3)C2=O)cc1`, the inhibition is 64.9% (active).
Still for that read-out and setting: for `CCN(CC)S(=O)(=O)c1cc(NC(=O)CNc2cccc(S(=O)(=O)N3CCCC3)c2)ccc1C` the value was 54.9% (active); for `O=C(CSc1nnc(Cn2nnc3ccccc32)o1)N(Cc1ccc(F)cc1)c1ccccc1`, 56.7% (active).
The same measure, in the same setting: with `Cc1cccc(-n2ncc3c2CCCC3NC(=O)c2ccncc2)c1C` (stereo not given) the figure was 52.1% (active).
Take `CC(=O)Nc1ccc(Nc2c3ccccc3nc3ccccc23)cc1`: the inhibition is 69.6% (active).
Same read-out and setting: for `Cc1nc2ccc(NC(=O)c3cc(S(=O)(=O)N(C)c4ccccc4)ccc3Cl)cc2s1` the value was 59.5% (active); for `O=C(Nc1nonc1NC(=O)c1cccs1)c1cccs1`, 66% (active).
Same read-out and setting: for `CCCCCCCCNc1ncnc2ccccc12` the value was 56.2% (active); for `CN(C(=O)c1cccc(NC(=O)Cc2ccc(NC(=O)C3CCCN(C(=O)CCc4ccccc4)C3)cc2)c1)C1CCCCC1` (stereo not given), 48.5% (active).
On the same count and under the same terms, for `COc1ccc(CC(=O)Nc2cccc(S(=O)(=O)N3CCCCCC3)c2)cc1OC` the value was 53.4% (active).
As for `CCc1c(C)nc2ncnn2c1NCCc1ccc(OC)cc1`, the inhibition is 66.2% (active).
Still for that read-out and setting: for `CN(C)c1ccc(Sc2ccc3nc(N)nc(N)c3c2)cc1` the value was 61.6% (active).
On the same count and under the same terms, for `CC(=O)Nc1ccccc1OCC(=O)c1cc(C)n(Cc2cccs2)c1C` the value was 47.4% (active); for `O=C1c2cccc3cc([N+](=O)[O-])cc(c23)C(=O)N1CCN1CCCC1`, 68.6% (active).
Still for that read-out and setting: with `Cc1cccc(-n2c(CNC(=O)c3ccccc3)nnc2SCC(=O)Nc2nccs2)c1` the figure was 17.1%; with `NS(=O)(=O)c1ccc(N=Nc2c(O)[nH]c3ccc(Br)cc23)cc1`, 30.4%; with `COc1cc2c(oc(=O)c3cc(C)cc(OC)c32)c2c(C3OC(C)C(O)C(C)(O)C3O)ccc(O)c12` (stereo not given), 75.5% (active).
As to `CC1(C)CC(N2CCCC2)=CC(=[N+]2CCCC2)C1`, the inhibition is 55.2% (active).
Turning to `CCOC(=O)c1cc(C#N)c(N2CCN(C(=O)c3cccc(C(F)(F)F)c3)CC2)nc1C(F)(F)F`, the inhibition is 51.3% (active).
On the same count and under the same terms, with `COc1cccc2c1C(=O)c1c(O)c3c(c(O)c1C2=O)C[C@@](O)(C(=O)CO)C[C@@H]3OC1CC(N)C(O)C(C)O1` (stereo not given in full) the figure was 70.6% (active); with `CN(C)CCNc1ccc2ncn3c4ccc(O)cc4c(=O)c1c23`, 80.5% (active).
The same measure, in the same setting: with `CCN(CC(=O)Nc1ccc(NC(C)=O)cc1)C(=O)C1(c2ccc(Cl)cc2)CCC1` the figure was 27.4%; with `COc1cccc2c1C(=O)c1c(O)c3c(c(O)c1C2=O)CC(O)(C(C)=O)CC3OC1CC(O)C(O)C(C)O1` (stereo not given), 17.4%.
On the same count and under the same terms, with `Cc1ccc(C#CC[N+]2(CC#Cc3ccc(C)cc3)CCCCC2)cc1` the figure was 65.3% (active); with `O=C(N/N=C/c1ccc(O)cc1)c1ccc(COc2cc(Cl)ccc2Cl)o1`, 47.1% (active); with `CCCCn1c2c(c(=N)c3c1CCC3)CCC2`, 61.9% (active).
Take `Cc1c(C(C)C)c(=O)n(-c2ccc(S(=O)(=O)NCc3ccccc3)cc2)n1C`: the inhibition is 55.1% (active).

System in a further assay: not listed separately
The assay is described as follows: compounds suppressing VP16-driven luciferase signal – cell-based, luminescence, high throughput, counter-screen for LRH-1 inverse agonist project (AID 651615; in the data active means inhibition above about 33%). The conditions noted are these: Gal4-VP16 luciferase reporter cells, at 3.6 µM, hits give high values.
For `CN(C)CCN1C(=O)c2cccc3cc([N+](=O)[O-])cc(c23)C1=O`, the inhibition was 68.2% (active).
As to `CC(C)C(=O)NC(c1ccc(Cl)cc1Cl)c1ccc2cccnc2c1O` (stereo not given), the inhibition was 47.6% (active).
For `Brc1ccc2c(c1)-c1ccccc1C1=NCCN12`, the inhibition is 71.6% (active).
As for `Cc1cc(C)c(CN2CCN(C(=O)Cn3cnc4c(NCc5ccccc5)ncnc43)CC2)c(C)c1`, the inhibition was 57.9% (active).
Take `Cc1ccc2occ(/C=N/NC(=O)c3ccccc3O)c(=O)c2c1`: the inhibition was 25%.
The same measure, in the same setting: with `CCN(CC)C1=CC(=[N+]2CCCC2)CC(C)(C)C1` the figure was 45.8% (active); with `Cc1ccc(S(=O)(=O)/N=C(\CCl)N2CCOCC2)cc1`, -22.8%.
For the molecule `Cc1cc2[nH]c3c(c[n+](C)c4ccccc34)c2cc1C`, the inhibition was 84.2% (active).
Take `Cc1ccc(Oc2ccc(OCC(=O)Nc3ccncc3)cc2)cc1`: the inhibition was 51% (active).
Still for that read-out and setting: for `CCN(CC)CCn1nc2c3c(cccc3c1=O)-c1ccccc1-2` the value was 79.5% (active); for `Clc1ccc(-c2nnc(CSc3nnc(-c4cccs4)n3Cc3ccccc3)o2)cc1`, 41.6% (active); for `O=C(NCc1ccccc1)c1cccc(NC(=O)c2ccccc2)c1`, 62% (active).
Same read-out and setting: with `Cc1sc2ncnc(NCC3COc4ccccc4O3)c2c1C` (stereo not given) the figure was 57.4% (active).
Consider `Cc1ccc(/C=C2/CNC/C(=C/c3ccc(C)cc3)C2=O)cc1`, for which the inhibition is 80.2% (active).
Same read-out and setting: for `CCN(CC)S(=O)(=O)c1cc(NC(=O)CNc2cccc(S(=O)(=O)N3CCCC3)c2)ccc1C` the value was 49.1% (active).
Consider `O=C(CSc1nnc(Cn2nnc3ccccc32)o1)N(Cc1ccc(F)cc1)c1ccccc1`, for which the inhibition is 56.9% (active).
Turning to `Cc1cccc(-n2ncc3c2CCCC3NC(=O)c2ccncc2)c1C` (stereo not given), the inhibition is 44% (active).
On to `CC(=O)Nc1ccc(Nc2c3ccccc3nc3ccccc23)cc1`, for which the inhibition was 72.8% (active).
On the same count and under the same terms, with `Cc1nc2ccc(NC(=O)c3cc(S(=O)(=O)N(C)c4ccccc4)ccc3Cl)cc2s1` the figure was 47.6% (active); with `O=C(Nc1nonc1NC(=O)c1cccs1)c1cccs1`, 52.7% (active).
The same measure, in the same setting: for `CCCCCCCCNc1ncnc2ccccc12` the value was 63.4% (active).
On the same count and under the same terms, with `CN(C(=O)c1cccc(NC(=O)Cc2ccc(NC(=O)C3CCCN(C(=O)CCc4ccccc4)C3)cc2)c1)C1CCCCC1` (stereo not given) the figure was 45.2% (active); with `COc1ccc(CC(=O)Nc2cccc(S(=O)(=O)N3CCCCCC3)c2)cc1OC`, 49.3% (active); with `CCc1c(C)nc2ncnn2c1NCCc1ccc(OC)cc1`, 42.2% (active).
As to `CN(C)c1ccc(Sc2ccc3nc(N)nc(N)c3c2)cc1`, the inhibition was 80.2% (active).
For `CC(=O)Nc1ccccc1OCC(=O)c1cc(C)n(Cc2cccs2)c1C`, the inhibition is 39.6% (active).
Still for that read-out and setting: for `O=C1c2cccc3cc([N+](=O)[O-])cc(c23)C(=O)N1CCN1CCCC1` the value was 64.2% (active); for `Cc1cccc(-n2c(CNC(=O)c3ccccc3)nnc2SCC(=O)Nc2nccs2)c1`, 3.06%; for `NS(=O)(=O)c1ccc(N=Nc2c(O)[nH]c3ccc(Br)cc23)cc1`, 8.51%.
For the molecule `COc1cc2c(oc(=O)c3cc(C)cc(OC)c32)c2c(C3OC(C)C(O)C(C)(O)C3O)ccc(O)c12` (stereo not given), the inhibition was 94% (active).
`CC1(C)CC(N2CCCC2)=CC(=[N+]2CCCC2)C1`: the inhibition was 51.4% (active).
On the same count and under the same terms, with `CCOC(=O)c1cc(C#N)c(N2CCN(C(=O)c3cccc(C(F)(F)F)c3)CC2)nc1C(F)(F)F` the figure was 32.3% (active).
The same measure, in the same setting: for `COc1cccc2c1C(=O)c1c(O)c3c(c(O)c1C2=O)C[C@@](O)(C(=O)CO)C[C@@H]3OC1CC(N)C(O)C(C)O1` (stereo not given in full) the value was 82.6% (active); for `CN(C)CCNc1ccc2ncn3c4ccc(O)cc4c(=O)c1c23`, 79.9% (active).
Same read-out and setting: for `CCN(CC(=O)Nc1ccc(NC(C)=O)cc1)C(=O)C1(c2ccc(Cl)cc2)CCC1` the value was 11.8%; for `COc1cccc2c1C(=O)c1c(O)c3c(c(O)c1C2=O)CC(O)(C(C)=O)CC3OC1CC(O)C(O)C(C)O1` (stereo not given), 16.1%.
Consider `Cc1ccc(C#CC[N+]2(CC#Cc3ccc(C)cc3)CCCCC2)cc1`, for which the inhibition was 67.5% (active).
Same read-out and setting: with `O=C(N/N=C/c1ccc(O)cc1)c1ccc(COc2cc(Cl)ccc2Cl)o1` the figure was 57.9% (active); with `CCCCn1c2c(c(=N)c3c1CCC3)CCC2`, 61% (active); with `Cc1c(C(C)C)c(=O)n(-c2ccc(S(=O)(=O)NCc3ccccc3)cc2)n1C`, 44.1% (active).

Usually inhibition stands for the change of the read-out against control, counted positive when it falls.
